# According to PubChem BioAssay (Tox21):
# Results filed as inconclusive are left out. Entries that show only a call come without a potency. Values without a mark were called inactive. Calls of active or inactive are those of the source. Calls come from the whole dose curve; as a rule, active = well fitted cell-killing curve with a large enough effect in the repeat runs; inconclusive = weak or mixed curves, or effect the other way; inactive = flat fitted curve, though single readings scatter.
# Assay: qHTS assay to identify small molecule agonists of the constitutive androstane receptor (CAR) signaling pathway - cell viability counter screen (AID 1224836); note: nearly all actives have a fitted effect of over 45% in size
# Conditions: HepG2-CYP2B6-hCAR viability, CellTiter-Fluor, 23 h, PK11195 added to every well; series mostly up to 92.4 µM
# Source text: U.S. Tox21 Program National Center for Advancing Translational Sciences [NCATS] NIH Chemical Genomics Center [NCGC] U.S. Environmental Protection Agency [EPA] National Institutes of Environmental Health Sciences [NIEHS] National Toxicology Program [NTP] U.S. Food and Drug Administration [FDA] Tox21 Assay Overview: The constitutive androstane receptor (CAR) is a nuclear receptor which regulates multiple drug metabolizing enzymes (DMEs) and transporters. Activating CAR will generally increase the transcription and subsequent translation of CYP2B6 and CYP3A4. These two DMEs represent about 50% of the drug metabolizing potential in the body. […] Recently, there have also been studies performed indicating CARs role in energy metabolism and cancer therapy. Therefore, inducing CARs activity could have a potential effect on diabetes and cancer. Identifying environmental toxins and compounds which modulate CAR, through the use of the Tox21 10K compound collection, will be an important step in determining the toxicity and potential therapeutic effects these factors will have on the human body. To differentiate true CAR agonists from cytotoxic substances, the assay is multiplexed with a cell viability assay.
# Tox21 Assay Protocol Summary: A double-stable (hCAR and CYP2B6-2.2kb) transfected cell line, derived from human hepatoma (HepG2) cells, was utilized for the duration of the quantitative high-throughput screens. The HepG2-CYP2B6-hCAR cells were dispensed at 2500 cells/4 uL/well in 1536-well white solid bottom plates using a Multidrop Combi. After the assay plates were incubated at 37 C/5% CO2 for 4 hrs, 23 nL of compounds at 15 concentrations (from 5-48 columns) or positive control (from 1 to 4 columns) were transferred to the assay plates using a Pintool station. One uL of PK11195 (final concentration = 0.75 uM) was added, using a Flying Reagent Dispenser, inside each well. After a 23 hr incubation period at 37 C/5% CO2, 1 uL of CellTiter-Fluor reagent was added into each well of the assay plates using a Flying Reagent Dispenser. The fluorescence intensity in the plates was then measured using a ViewLux plate reader.
SMILES,Potency,"viability change, negative = cytotoxic"
NS(=O)(=O)c1cc2c(cc1Cl)CN(C1CCCCC1)C2=O,inactive,–
C=CC(OCC)OCC,inactive,–
CN(CCOc1ccc(NS(C)(=O)=O)cc1)CCc1ccc(NS(C)(=O)=O)cc1,inactive,–
CC(C)=CCOC(=O)c1ccccc1,inactive,–
C[Si](C)(C)C,inactive,–
CN=C(NC#N)Nc1ccc(C2=NNC(=O)CC2C)cc1 (stereo not given),inactive,–
COC(=O)CCc1ccc(OCC(O)CNC(C)C)cc1 (stereo not given),inactive,–
CC/C=C\CC1=C(C)CCC1=O,inactive,–
C[C@@H](O)[C@H]1C(=O)N2C(C(=O)O)=C(SCCN=CN)C[C@H]12,inactive,–
Cc1cc(Cl)c(C)cc1Cl,inactive,–
C[Si](C)=O,–,2.34% [at 8.39 µM]
CCCCC(CC)COCCO (stereo not given),inactive,–
CN1CCN(CC(=O)N2c3ccccc3C(=O)Nc3cccnc32)CC1,–,-1.77% [at 8.39 µM]
O=C(Nc1ccc(Cl)c(Cl)c1)C1CC1,inactive,–
CCCCCCCCCC(C)=O,inactive,–
OC[C@H](Cc1cccc(O)c1)[C@H](CO)Cc1cccc(O)c1,inactive,–
Cc1[nH]cnc1-c1ccc(Cl)cc1,inactive,–
CCN1CCc2nc(N)oc2CC1,inactive,–
O=C(CS(=O)Cc1ccco1)NC/C=C\COc1cc(CN2CCCCC2)ccn1 (stereo not given),inactive,–
CN1C(C)(C)CCCC1(C)C,inactive,–

SMILES,Potency,"viability change, negative = cytotoxic"
Cc1ccccc1C(=O)Nc1ccc(C(=O)N2CCCC(N(C)C)c3ccccc32)cc1 (stereo not given),inactive,–
C=C(C)C(=O)OCc1ccccc1,inactive,–
CCCCOC(=O)c1ccccc1,inactive,–
Cc1ccsc1/C=C/C1=NCCCN1C,inactive,–
CC(=O)N[C@@H](CCC(=O)O)C(=O)O,inactive,–
CC(C)C(=O)OCCc1ccccc1,inactive,–
O=C(OCc1ccccc1)C(=O)OCc1ccccc1,inactive,–
CC(=O)/C=C/C1C(C)=CCC(C)C1(C)C (stereo not given),inactive,–
C#CC(C)N(C)C(=O)Nc1ccc(Cl)cc1 (stereo not given),inactive,–
CCC(C=O)CC,inactive,–
CCCCOCCOC(=O)COc1nc(Cl)c(Cl)cc1Cl,inactive,–
CC1=C(C(=O)O)N2C(=O)[C@@H](NC(=O)[C@H](N)c3ccc(O)cc3)[C@H]2SC1,inactive,–
O=C1CCCC(=O)O1,inactive,–
NNc1nnc(NN)c2ccccc12,inactive,–
CCNC(=O)C1CC(C)CCC1C(C)C (stereo not given),inactive,–
O=S(=O)(O)c1ccc2cc(O)c(S(=O)(=O)O)cc2c1,inactive,–
COc1ccc(C2CNC(=O)C2)cc1OC1CCCC1 (stereo not given),inactive,–
CCOC(=O)/C=C/c1ccccc1,inactive,–
C=C(C)C(=O)OCCN(CC)CC,inactive,–
O=C1c2ccccc2C(=O)C1c1ccccc1,inactive,–
